# High-throughput results from PubChem.
# DT40 TDP1 no CPT: qHTS for Inhibitors of human tyrosyl-DNA phosphodiesterase 1 (TDP1): qHTS in cells in absence of CPT. DT40 Tdp1-/- hTDP1 cells, no CPT, ATP luminescence, 48 h. Potency, µM (top dose mostly 46.2 µM), for the others: at the highest dose activity change, negative = growth inhibition, most hits filed as inhibitors. 420,000 compounds, 15% hits; note: potency is the fitted concentration of half-maximal effect; nearly all actives have a fitted effect of over 55% in size
#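 Seeded 400 DT40-hTDP1 cells/well (vehicle DMSO, no 20 nM CPT); pinned compounds; ≥48 hr at 37 °C; CellTiter-Glo luminescence as viability measure.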
# 12-LOX inh: blocks human arachidonate 12S-lipoxygenase; Potency, µM (top dose mostly 108 µM), for the others: at the highest dose activity change, negative = inhibition, usual class: inhibitors; purified 12hLO, xylenol orange hydroperoxide absorbance; 580,000 compounds, 1.1% hits; P18054; note: potency is the fitted concentration of half-maximal effect
# Target sequence (P18054 whole entry, looked up): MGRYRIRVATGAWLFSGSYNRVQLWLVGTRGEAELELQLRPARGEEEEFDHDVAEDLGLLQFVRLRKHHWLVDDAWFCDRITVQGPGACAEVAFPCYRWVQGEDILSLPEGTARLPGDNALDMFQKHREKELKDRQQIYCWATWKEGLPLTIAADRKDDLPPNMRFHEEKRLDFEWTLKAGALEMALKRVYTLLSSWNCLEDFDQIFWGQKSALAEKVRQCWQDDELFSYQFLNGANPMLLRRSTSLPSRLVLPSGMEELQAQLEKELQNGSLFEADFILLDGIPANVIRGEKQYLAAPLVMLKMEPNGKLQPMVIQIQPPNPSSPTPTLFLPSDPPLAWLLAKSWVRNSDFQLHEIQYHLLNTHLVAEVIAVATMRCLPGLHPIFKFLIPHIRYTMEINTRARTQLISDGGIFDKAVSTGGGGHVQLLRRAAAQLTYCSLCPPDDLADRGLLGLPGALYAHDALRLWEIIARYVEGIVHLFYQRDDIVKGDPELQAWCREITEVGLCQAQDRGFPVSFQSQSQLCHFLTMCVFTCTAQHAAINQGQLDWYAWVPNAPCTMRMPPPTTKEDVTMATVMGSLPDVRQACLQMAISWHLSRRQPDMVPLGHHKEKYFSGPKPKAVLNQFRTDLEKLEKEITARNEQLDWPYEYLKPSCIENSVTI
#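 Hydroperoxide product was detected by ferrous iron/xylenol orange as the 573 to 405 nm absorbance ratio. Arachidonic acid at 40 uM (final) was turned over for 30 min at room temperature by 150 nM human 12hLO, pH 7.0 Hepes buffer, after 15 min compound preincubation.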
# HT1080NT lethal: kills 2HG-producing HT-1080-NT fibrosarcoma cells | Potency, µM (titrated, usually from 46.1 µM), inactives show top-dose activity, negative = less viability, hits mostly cytotoxic | 360,000 compounds, 1.6% hits | AID 686970 | HT-1080-NT fibrosarcoma viability, CellTiter-Glo ATP luminescence, 48 h;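 note: NT is the 2HG producing partner of a matched IDH1 knockdown line; potency is the fitted concentration of half-maximal effect; 0% = DMSO-treated cells and -100% = media-only wells without cells; nearly all actives have a fitted effect of over 55% in size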
#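 Viability by CellTiter-Glo luminescence after 48 h compound exposure at 37C of HT-1080-NT cells (750/well, RPMI, 5% FBS). % activity scaled between DMSO wells and medium-only wells, then curve-fitted and categorized by curve class.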
# DT40 TDP1 CPT: growth inhibition of DT40 Tdp1-/-;hTDP1 cells with camptothecin (screen for TDP1 inhibitors) | chicken DT40 Tdp1-/-;hTDP1 cells + 20 nM CPT, ATP luminescence, 48 h | Potency, µM (highest dose often 46.2 µM), for inactives: at the highest dose activity change, negative = growth inhibition, most hits filed as inhibitors | 420,000 compounds, 12% hits | AID 686979; note: potency is the fitted concentration of half-maximal effect; nearly all actives have a fitted effect of over 55% in size
#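 Cell growth measured by CellTiter-Glo luminescence after a minimum 48 h, 37 C compound exposure with 20 nM CPT in Tdp1-knockout DT40 cells stably expressing hTDP1, seeded 400/well; qHTS titration format.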
# HT1080 IDH1KD tx: HT-1080 IDH1 knockdown cell toxicity (counter line). HT-1080 IDH1 knockdown viability, ATP luminescence, 48 h. Potency, µM (doses to about 46.1 µM), without a hit: top-dose activity, negative = toxicity, actives largely listed as cytotoxic. 360,000 compounds, 2% hits. AID 686971;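 note: potency is the fitted concentration of half-maximal effect; 0% = DMSO wells and -100% = cell-free medium wells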
#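 IDH1KD HT-1080 cells, 750/well, RPMI + 5% FBS; compound pinned after 2 h settling; 48 h, 37 °C; CellTiter-Glo luminescence; % activity normalised to DMSO and no-cell wells; curves fitted, classed by r2 and efficacy.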
# IL1B secr inh: inhibitors of inflammasome signaling (IL-1 beta secretion); THP-1 LPS/ATP IL-1B secretion, AlphaLISA, 16 h; stronger effect = lower value; activity change, % at 57.5 µM; 360,000 compounds, 4.7% hits; AID 743279; in the data active = activity change below about -50%; inconclusive = mostly about -30% to -49%
#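 Secreted IL-1B measured by AlphaLISA bead assay after 16 h compound exposure of THP-1 cells; compounds (final up to 57.5 uM) added 1 h before LPS (250 ng/mL) and ATP (1.25 mM) stimulation; lower signal means less secretion.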
# Starred values were filed as active, the others as inactive; ? = inconclusive; . = no result given; ! = not active in a repeat; [ ] = remark or other dose. Shown is part of a subset that was picked to be rich in hits. Unless noted, calls come from the whole dose curve; as a rule, active = well fitted curve in the direction sought with a large enough effect; inconclusive = small, poorly fitted or top-dose-only effect, or another doubt; inactive = no such curve, though single readings can be large; an effect the other way counts as inactive or inconclusive. Unless noted, % is set by controls: 0 for no effect and ±100 for the full control effect.
SMILES,DT40 TDP1 no CPT,12-LOX inh,HT1080NT lethal,DT40 TDP1 CPT,HT1080 IDH1KD tx,IL1B secr inh
O=C1C=C(N2CCOCC2)c2cccc3cccc1c23,15µM*,?,-15%,-27%,-11%,-8
CCOc1ccccc1CNC(=O)c1ncoc1-c1ccc(OC)cc1,.,-1%,.,.,.,.
CCn1nc(C)cc1-c1nnc(Sc2ncc([N+](=O)[O-])s2)n1C,0.58µM*,?,10µM*,0.58µM*,21µM*,-99*
O=C(Nc1cccc2c(=O)[nH][nH]c(=O)c12)c1ccc([N+](=O)[O-])cc1,-17%,-12%,1%,8.2µM*,-7%,79
CC1(C(=O)NS(=O)(=O)C2CC2)CCCN(C(=O)COc2ccccc2)C1 (stereo unspecified),?,.,?,?,0%,40
COc1ccc(Nc2nc(NCc3ccco3)nc(N/N=C/c3ccc(O)cc3)n2)cc1,?,-21%,2%,?,12%,-69*
COc1ccc(NC(=S)NC(NC(=O)c2cccc3ccccc23)C(Cl)(Cl)Cl)c([N+](=O)[O-])c1 (stereo unspecified),?,6%,-22%,?,1%,-56*
COC1CCOC2(CCN(C(=O)COc3ccc(F)cc3)CC2)C1 (stereo unspecified),.,37%,.,.,.,.
COc1ccc(S(=O)(=O)N(C)C)cc1NC(=O)C1CCN(c2ncnc3sc(C)c(C)c23)CC1,9.2µM*,-3%,-15%,21µM*,-29%,-15
Cc1cc(OCc2cccc(Cl)c2)c(C)cc1CN1CCOCC1,?,-14%,-6%,18µM*,-21%,-1
CCn1c(=O)c2sccc2n2c(CCCC(=O)Nc3ccc(C)cc3)nnc12,?,-14%,.,?,.,.
COc1ccc(CCCCCCOCc2ccccc2)cc1,15%,6%,-5%,-3%,9%,0
NC1=NC[C@H](Cc2ccc(O)cc2)N1CCc1cccc(F)c1,?,-3%,3%,-16%,2%,-6
Cc1ccc2c(c1)C(=O)[C@@]1(O)CCN(c3ccccc3)C1=N2,?,0%,.,8.4µM*,.,.
CC(=O)c1c(C)[nH]c(C(=O)OCn2nnc3ccccc3c2=O)c1C,16µM*,-11%,-9%,16µM*,-11%,13
O=C(NC[C@H]1OC[C@@H](NC2CCCCC2)[C@@H]1O)C1CC1,.,-16%[176 µM],.,.,.,.
COc1ccc(NC(=O)CN(C)C(=O)c2ccc3[nH]c4c(c3c2)CC(C)CC4)cc1 (stereo unspecified),23µM*,?,-29%,-19%,-27%,?
COc1ccccc1/C=C\C=N\NC(=O)c1ccco1,-1%,2%,11%,9%,14%,0
CCOC(=O)N1CCN(c2ncnc3scc(-c4ccc(Cl)cc4)c23)CC1,?,.,?,18µM*,-9%,90
N#Cc1nc(-c2ccc(S(=O)(=O)N3CCOCC3)cc2)oc1NCCCN1CCOCC1,.,-9%,.,.,.,.
COc1ccc(F)c(CN2CCCC(O)(CN(C)Cc3ccccc3)C2=O)c1 (stereo unspecified),.,13%,.,.,.,.
COc1ccccc1NS(=O)(=O)c1cccc(C(=O)N(C)Cc2cccs2)c1,23µM*,1%,-2%,23µM*,-6%,16
O=C(C[n+]1ccc(-c2ccccc2)cc1)Nc1ccc([N+](=O)[O-])cc1,15µM*,-5%,-7%,10µM*,-1%,-19
COCCNC(=O)c1cc2c(-c3ccccc3F)nn(C)c2s1,-23%,?,-7%,-25%,-16%,-54*
O=c1cc(-c2ccc([N+](=O)[O-])cc2)c2cc3c(cc2[nH]1)OCCO3,10µM*,-18%,22%,?,-29%,?
